Results from PubChem BioAssay (EPA / NIEHS).
Activity calls are given as the source filed them. Rule for the calls: active = hit-call score of the fitted dose curve at least 0.9, where 1 is the maximum; inactive = score below 0.9.

The compounds below were run against Transcription factor Sp1 (Homo sapiens) (UniProt P08047) (assay: ATG_Sp1_CIS: Attagene CIS-FACTORIAL HepG2 Assay for human Specificity Protein 1 (Sp1) (AID 2282961)). Details: HepG2 Sp1 cis-reporter transcription, actives raise or lower the signal.
Method: ATG_CIS is a cell-based, multiplexed-readout assay that uses HepG2, a human liver cell line, with measurements taken at 24 hours after chemical dosing in a 24-well plate.ATG_Sp1_CIS is one of 52 assay component(s) measured or calculated from the ATG_CIS assay. It is designed to make measurements of mRNA induction, a form of inducible reporter, as detected with fluorescence intensity signals by Reverse transcription polymerase chain reaction (RT-PCR) and Capillary electrophoresis technology.Data from the assay component ATG_Sp1_CIS was analyzed into 1 assay endpoint. This assay endpoint, ATG_Sp1_CIS, was analyzed with bidirectional fitting relative to DMSO as the negative control and baseline of activity. Using a type of inducible reporter, measures of mRNA for gain or loss-of-signal activity can be used to understand the reporter gene at the transcription factor-level as they relate to the gene SP1. Furthermore, this assay endpoint can be referred to as a primary readout, because this assay has produced multiple assay endpoints where this one serves a reporter gene function. To generalize the intended target to other relatable targets, this assay endpoint is annotated to the dna binding intended target family, where the subfamily is zinc finger.
Human liver HepG2 cells are transiently transfected with multiple reporter transcription units (MRTUs) in 6-well plates using FuGene 6 reagent (Roche; 3 ml FuGene/1 mg DNA). The MRTU constructs are regulated by a cis-regulating element (promoter). […] A major difference between the CIS and TRANS system is that in CIS activities of endogenous TFs are measured, whereas the TRANS assay evaluates changes in activities of exogenous, chimeric NR-Gal4 proteins. […] At the end of 24 hour incubation, total RNA was isolated using TriZol reagent (Invitrogen). The isolated RNA is then reverse-transcribed using oligo(dT) primer and Mo-MLV reverse transcriptase (Invitrogen) with DNAse I (Ambion) treatment for 30 min. The one-tenth of the produced cDNA was amplified by PCR using Taq DNA polymerase (Invitrogen) and two reporter sequence-specific primers. The PCR products were fluorescently labeled by primer extension with 6-arboxyfluorescein (6-FAM) 5'-labeled reporter sequence-specific primer (2 min at 95 C, 20 s at 68 C and 10 min at 72 C) and these products were digested with 5U of HpaI (New England Biolabs) for 2h at 37 C. The fragments were purified using Qiaquick PCR columns (Qiagen), analyzed on an ABI 3130xL genetic analyzer (Applied Biosystems) with peak positions identified by using a set of X-rhodamine (ROX)-labeled MapMarker1000 molecular weight standards (BioVentures). The raw capillary electrophoresis data was processed using Attagraph software (Attagene).

Transcription factor Sp1 (Homo sapiens), sequence (P08047 whole entry, looked up): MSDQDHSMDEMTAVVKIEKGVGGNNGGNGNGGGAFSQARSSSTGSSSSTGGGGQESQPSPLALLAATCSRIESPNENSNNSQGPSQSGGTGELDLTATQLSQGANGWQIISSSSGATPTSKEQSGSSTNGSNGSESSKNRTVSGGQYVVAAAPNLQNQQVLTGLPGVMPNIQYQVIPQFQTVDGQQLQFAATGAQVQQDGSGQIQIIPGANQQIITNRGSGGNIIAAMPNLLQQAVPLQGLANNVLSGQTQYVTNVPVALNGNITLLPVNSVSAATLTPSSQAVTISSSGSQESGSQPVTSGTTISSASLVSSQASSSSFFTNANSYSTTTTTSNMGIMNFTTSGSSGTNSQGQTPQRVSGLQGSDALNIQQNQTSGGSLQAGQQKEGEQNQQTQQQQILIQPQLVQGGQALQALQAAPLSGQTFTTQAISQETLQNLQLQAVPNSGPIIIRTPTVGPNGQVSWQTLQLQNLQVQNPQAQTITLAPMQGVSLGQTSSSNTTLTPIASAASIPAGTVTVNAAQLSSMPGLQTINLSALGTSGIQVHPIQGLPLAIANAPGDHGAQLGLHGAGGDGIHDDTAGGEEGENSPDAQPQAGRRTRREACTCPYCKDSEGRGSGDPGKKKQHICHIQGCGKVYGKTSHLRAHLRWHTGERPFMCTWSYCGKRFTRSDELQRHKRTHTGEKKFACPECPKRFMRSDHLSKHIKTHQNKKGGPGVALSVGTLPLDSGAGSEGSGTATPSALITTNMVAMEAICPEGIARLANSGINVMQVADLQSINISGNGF

| Compound | outcome | AC50 |
| --- | --- | --- |
| CC(C)CC(O)Cc1ccccc1 (stereo not given) | inactive |  |
| O=S1(=O)OC(c2ccc(O)cc2)(c2ccc(O)cc2)c2ccccc21 | inactive |  |
| C[Si](C)(CCCN)O[Si](C)(C)CCCN | inactive |  |
| CCCCCCC(O)CO (stereo not given) | inactive |  |
| CCCCCCCCCCCCCOP(=O)(O)O | inactive |  |
| CCCC(C)CCC(C)=O (stereo not given) | inactive |  |
| CC(C)(C)C(=O)C=Cc1ccc(Cl)cc1 |  | 27.3 µM (active) |
| CCCCCCCCCCCCCCCC(=O)OCC | inactive |  |
| Cc1cc(=O)n(-c2ccccc2)n1C | inactive |  |
| C1=CCCC1 | inactive |  |
| CC(=O)OCC(=O)[C@@]12N=C(C)O[C@@H]1C[C@H]1[C@@H]3CCC4=CC(=O)C=C[C@]4(C)[C@H]3[C@@H](O)C[C@@]12C | inactive |  |
| O=C1c2cccc(O)c2C(=O)c2c(O)cc(CO)cc21 | inactive |  |
| CCCCCCCCc1ccc(Nc2ccc(CCCCCCCC)cc2)cc1 | inactive |  |
| C=C(C)C(=O)OCC(C)C | inactive |  |
| C=C[Si](OC(C)=O)(OC(C)=O)OC(C)=O | inactive |  |
| CC(C)=CCC/C(C)=C\C#N | inactive |  |
| CC(C)=CCCC(C)C=O (stereo not given) | inactive |  |
| CC1OC1C1CCC2(C)OC2C1 (stereo not given) | inactive |  |
| c1ccc2c(c1)ccc1cc3c(ccc4ccccc43)cc12 | inactive |  |
| COC(=O)c1ccccc1OC | inactive |  |

| Compound | outcome | AC50 |
| --- | --- | --- |
| Oc1ccc(Cl)cc1Cc1cc(Cl)ccc1O | inactive |  |
| O=C1CCCCCCCCCCCCCCCO1 | inactive |  |
| c1cc(C(c2ccc(OCC3CO3)cc2)C(c2ccc(OCC3CO3)cc2)c2ccc(OCC3CO3)cc2)ccc1OCC1CO1 (stereo not given) |  | 31.8 µM (active) |
| CCCOCCOCCOCCO | inactive |  |
| CCOC(=O)[C@H](C)O | inactive |  |
| CCCCCCOC(=O)C(C)CC (stereo not given) | inactive |  |
| Cc1ccc(C(C)c2ccc(C)c(C)c2)cc1C |  | 100 µM (active) |
| CO[Si](OC)(OC)c1ccccc1 | inactive |  |
| N#[N+]c1ccc2c(S(=O)(=O)[O-])cccc2c1O | inactive |  |
| CCOC(F)(F)C(F)(F)C(F)(F)C(F)(F)F | inactive |  |
| c1ccc2c(c1)ccc1ncccc12 | inactive |  |
| CC1(C)S[C@@H]2[C@H](NC(=O)COc3ccccc3)C(=O)N2[C@H]1C(=O)O | inactive |  |
| CC=CCO | inactive |  |
| CCN(Cc1cccc(S(=O)(=O)O)c1)c1ccc(C(=C2C=CC(=[N+](CC)Cc3cccc(S(=O)(=O)[O-])c3)C=C2)c2ccccc2)cc1 | inactive |  |
| CC/C=C\CCOC(=O)CCCCC | inactive |  |
| CCCCCC/C=C\CCCCCCCC(=O)O | inactive |  |
| FC(F)(F)C(=NOCC1OCCO1)c1ccc(Cl)cc1 | inactive |  |
| COC(=O)c1c(C)cc(O)c(C)c1O | inactive |  |
| O=C(c1ccc(O)cc1)c1ccc(O)cc1O | inactive |  |
| O=C1Nc2ccccc2C1(c1ccc(O)cc1)c1ccc(O)cc1 | inactive |  |
